High-throughput results deposited in PubChem by several laboratories.
This is a sample that favours compounds with a hit; in the whole collection about 2.8% have one here.
TROY NFkB inh: blocks TROY-dependent signaling in reporter cells; 360,000 tested, 0.98% active; inhibition, % at 10 µM; Q293 LMP1-TROYcd NF-kB luciferase reporter, 4 h;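 active means compounds whose plate-normalised and pattern-corrected inhibition of the luciferase reporter signal at the single screening dose is 50% or more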
LGR2 inh: inhibitors of bursicon-induced Drosophila LGR2 receptor cAMP signaling; 380,000 tested, 0.35% active; inhibition, % at 9.99 µM; AID 720647; HEK293 LGR2, CRE-luciferase, bursicon-stimulated, 4 h;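 active means drop in luminescence signal, shown as inhibition above about 50% in the replicate tests, limit read from the data, passing the limit was not always enough; inconclusive means probably only some replicates passing the limit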;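 further: agonist challenge used bursicon conditioned medium at about half maximal strength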
EWS-Fli block: blocks EWS/Fli oncoprotein-driven transcription; A673 NR0B1-luciferase reporter, viability-normalised; inhibition, % at 12.6 µM; 350,000 tested, 0.67% active; AID 651661;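 active means mean inhibition of at least 50% after viability correction, with every replicate also passing that limit; inconclusive means mean reaches 50% but only one of two replicates passes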;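 further: firefly luciferase signal divided by Alamar Blue viability fluorescence both relative to DMSO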
PAX8 inh HTS: lowers PAX8-driven luciferase in RMG-I cells | RMG-I TPO-luciferase reporter, SteadyGlo, 24 h | inhibition, % at 12.6 µM | 360,000 tested, 1.2% active | AID 652154;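 active means mean replicate inhibition at least 60% with every replicate also reaching 60%; inconclusive means only one of the two criteria is met; inactive means mean below 60% and not all replicates reaching 60%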;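 further: luciferase light reporting Pax8 driven TPO promoter activity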
TWEAK Fn14 block: inhibitors of TWEAK-Fn14 interaction signaling; TWEAK-stimulated Fn14 reporter cells, luciferase luminescence, 8 h; inhibition, % at 10 µM; 360,000 tested, 2% active; AID 1159606; in the data active means inhibition above about 50%
Large screens that a line does not name were inactive; ! = a repeat was not active.

Cc1ccc(CS(=O)Cc2ccc(C(=O)N3CCN(c4cccc(C)c4C)CC3)o2)cc1 (stereo not given)	TROY NFkB inh 57.0
Cc1ccc(S(=O)(=O)N[C@@H]2CC[C@@H](CC(=O)NCCN3CCCCC3)O[C@@H]2CO)cc1	none (no result: TROY NFkB inh, TWEAK Fn14 block)
O=C(c1cc2nc(-c3ccco3)cc(C(F)(F)F)n2n1)N1CCN(c2ccccc2)CC1	none (no result: EWS-Fli block, PAX8 inh HTS)
Clc1ccc(-c2cn3cc(Cl)ccc3n2)cc1	TWEAK Fn14 block 75
CCCNC(=O)c1cc(-c2ccc3c(c2)OCO3)on1	TWEAK Fn14 block 51
CCc1noc(C)c1C(=O)OCC(=O)Nc1nc(-c2ccc(F)c(F)c2)cs1	TROY NFkB inh 54 (no result: LGR2 inh)
O=C(c1ccncc1)N1N=C(c2ccc(Br)cc2)CC1c1ccccc1O (stereo not given)	none
Cc1noc(C)c1C(=O)OCC(=O)c1c[nH]c2ccccc12	none (no result: LGR2 inh, EWS-Fli block, PAX8 inh HTS)
C[C@H](CO)N1C[C@H](C)[C@H](CN(C)Cc2ccc(C(F)(F)F)cc2)OCCCC[C@H](C)Oc2ccc(NC(=O)c3ccccc3)cc2C1=O	PAX8 inh HTS 90 (no result: TROY NFkB inh, TWEAK Fn14 block)
Cc1ccc(-c2nnc(-c3ccccc3Br)o2)cc1	LGR2 inh inconclusive, TWEAK Fn14 block 56.6
COc1ccc(-c2cc3ccc(OC)cc3cn2)cc1	LGR2 inh 67.5, EWS-Fli block 57.6, TWEAK Fn14 block 85.7
Clc1ccc(-c2cn3ccccc3n2)cc1	TWEAK Fn14 block 60
C=C1C(=O)[C@]23C[C@H]1CCC2[C@@]1(C)C(C[C@@H]3O)[C@](C)(C(=O)OC)CC[C@@H]1O (stereo not given in full)	TROY NFkB inh 59.3, LGR2 inh 68.8, EWS-Fli block 59.5, PAX8 inh HTS 107.9, TWEAK Fn14 block 97.7
C[C@@H]1CN([C@H](C)CO)C(=O)c2cc(NS(=O)(=O)c3ccc(F)cc3)ccc2O[C@@H](C)CCCCO[C@@H]1CN(C)CC1CCCCC1	PAX8 inh HTS 101 (no result: TROY NFkB inh, TWEAK Fn14 block)
O=C(Nc1ccc(OCC(F)(F)C(F)F)c(C(F)(F)F)c1)c1ccc(Cl)cc1	TROY NFkB inh 52, TWEAK Fn14 block 77 (no result: LGR2 inh, EWS-Fli block, PAX8 inh HTS)
CC(C)C[C@@H](CN1CCCC1CN1C(=S)NC[C@@H]1Cc1ccc(O)cc1)N1C[C@H](Cc2ccc(O)cc2)N(CC2CCCCCC2)C1=S (stereo not given in full)	PAX8 inh HTS 82.2
O=C(Nc1ccc(Cl)cc1)N[C@H]1CC[C@H](CCn2cc(Cc3ccccc3)nn2)O[C@@H]1CO	none (no result: TROY NFkB inh, TWEAK Fn14 block)
Cc1ccc2nc(NC(=O)c3ccc(-c4nc5ccccc5s4)s3)sc2c1	none
COc1nn(-c2ccccc2)c(=O)c(Cl)c1Cl	TROY NFkB inh 74, EWS-Fli block 76, PAX8 inh HTS 117, TWEAK Fn14 block 99
COc1ccc(-c2cc(C)no2)cc1S(=O)(=O)N(C)c1cccc(C)c1	none (no result: EWS-Fli block)
CC(=O)N1[C@@H]2Cn3c(ccc(-c4cccnc4)c3=O)[C@H]1[C@@H](C(=O)NC1Cc3ccccc3C1)[C@@H]2CO	none (no result: TROY NFkB inh, TWEAK Fn14 block)
O=C(C1CCN(c2ncnc3c2nc2n3CCCCC2)CC1)N1CCN(c2cccc(Cl)c2)CC1	TWEAK Fn14 block 54 (no result: EWS-Fli block)
C=CCN(c1ccccc1)S(=O)(=O)c1cccc(C(=O)Nc2nnc(SCC)s2)c1	TROY NFkB inh 53
Cc1onc(-c2ccccc2)c1NC(=O)OC(C)c1cccnc1 (stereo not given)	TWEAK Fn14 block 86.8
COc1ccccc1CN1[C@@H]2c3ccc(C4=CCCCC4)c(=O)n3C[C@H]1[C@H](CO)[C@H]2C(=O)N(C)C	none (no result: TROY NFkB inh, PAX8 inh HTS, TWEAK Fn14 block)
CCc1nnc(NC(=O)CCC(=O)N2CCN(C3c4ccccc4-c4ccccc43)CC2)s1	TROY NFkB inh 77.5, TWEAK Fn14 block 70.2
CCOc1ccc2nc(N3CCC(C(=O)N4CCN(c5ccccn5)CC4)CC3)sc2c1	TWEAK Fn14 block 51 (no result: LGR2 inh, EWS-Fli block, PAX8 inh HTS)
COCCNC(=O)C[C@H]1C[C@H]2c3cc(NC(=O)c4ccc5c(c4)OCO5)ccc3O[C@H]2[C@@H](CO)O1	none (no result: TROY NFkB inh, TWEAK Fn14 block)
O=C(N/N=C/c1ccco1)C1CC1c1ccccc1 (stereo not given)	none (no result: EWS-Fli block)
C[C@H](CO)N1C[C@H](C)[C@H](CN(C)Cc2ccc(C(F)(F)F)cc2)OCCCC[C@H](C)Oc2ccc(NC(=O)Nc3ccc4c(c3)OCO4)cc2C1=O	PAX8 inh HTS 96 (no result: TROY NFkB inh, TWEAK Fn14 block)
COc1ccc(-c2nc3ccccc3nc2-c2ccccc2)cc1	none
O=C(Nc1cc(F)ccc1F)N[C@@H]1CC[C@@H](CCn2cc(C3CCCC3)nn2)O[C@@H]1CO	none (no result: TROY NFkB inh, EWS-Fli block, TWEAK Fn14 block)
C[C@H]1CN([C@@H](C)CO)C(=O)c2cccc(NS(=O)(=O)c3ccccc3)c2O[C@@H]1CN(C)C(=O)Nc1ccccc1	none (no result: TROY NFkB inh, TWEAK Fn14 block)
O=c1cc(CSc2ccc(Cl)cc2)nc(-c2ccccn2)[nH]1	PAX8 inh HTS 69.5, TWEAK Fn14 block 105.6
CN(C)CC(=O)N[C@H]1CC[C@H](CCn2cc(C3CC3)nn2)O[C@H]1CO	none (no result: TROY NFkB inh, TWEAK Fn14 block)
CC1CCCCN1C(=O)c1cc(-c2ccc3c(c2)OCO3)on1 (stereo not given)	none
Cc1ccc(NC(=O)COC(=O)c2c(-c3ccccc3)noc2C)cc1	none
CCn1c2ccccc2c2cc(NC(=O)CNCc3ccccc3OC)ccc21	EWS-Fli block 57
C[C@H](CO)N1C[C@H](C)[C@H](CN(C)C(=O)C2CCOCC2)Oc2ncc(C#CC(C)(C)O)cc2C1=O	none (no result: TROY NFkB inh, PAX8 inh HTS, TWEAK Fn14 block)
Cc1ccc(-c2csc3ncnc(SCC(N)=O)c23)cc1	none
c1ccc(-c2csc(NNC3=NCCCCC3)n2)cc1	TROY NFkB inh 53 (no result: EWS-Fli block, PAX8 inh HTS)
COCC(=O)Nc1ccc2c(c1)OC[C@@H](C)N(C(=O)COC)C[C@@H](C)[C@H](OC)CN(C)C2=O	none (no result: TROY NFkB inh, TWEAK Fn14 block)
CN(C)CCCN=Cc1c(-c2ccccc2)[nH]n(-c2nc3ccccc3s2)c1=O	TWEAK Fn14 block 62 (no result: LGR2 inh)
c1ccc2c(c1)oc1c(Nc3ccc4c(c3)OCCO4)ncnc12	TWEAK Fn14 block 67 (no result: PAX8 inh HTS)
CC12CCC(=O)C=C1CCC1C2C(=O)CC2(C)C1CC[C@]2(O)C(=O)CO (stereo not given in full)	TWEAK Fn14 block 78
COc1ccc(C(C)(O)c2nc(-c3ccncc3)cs2)cc1 (stereo not given)	EWS-Fli block 59
Oc1ccccc1-c1cc(-c2ccc3c(c2)OCCO3)n[nH]1	TROY NFkB inh 58, TWEAK Fn14 block 71 (no result: LGR2 inh, EWS-Fli block, PAX8 inh HTS)
Cn1cccc1/C=C1\CCc2ccccc2C1=O	LGR2 inh 60, EWS-Fli block 55, TWEAK Fn14 block 76
Cc1cccc(N2CCN(C(=O)C3CCN(S(=O)(=O)c4cccc5cccnc45)CC3)CC2C)c1 (stereo not given)	none
CCn1c(/C=C/c2c(C)n(CC)c3ccccc23)nc2ccccc2c1=O	PAX8 inh HTS 72.5 (no result: LGR2 inh)
Cc1ccc2c(Cl)cc(Cl)c(OCC(=O)OCC(=O)Nc3ccc(C#N)cc3)c2n1	none (no result: LGR2 inh)
Oc1c(C(c2ccccc2)N2CCOCC2)ccc2ccccc12 (stereo not given)	PAX8 inh HTS 86.7
Cc1cccc(-c2ccc([C@H]3[C@H](CO)N4C(=O)CN(S(=O)(=O)c5cccc(F)c5)C[C@@H]34)cc2)c1	none (no result: TROY NFkB inh, TWEAK Fn14 block)
OC[C@H]1O[C@@H](n2cnc3c(NC4CCCC4)nc(Cl)nc32)[C@H](O)[C@@H]1O	none
Nc1ccc(-c2cnc(N)c(C(=O)c3cccnc3)n2)cn1	TWEAK Fn14 block 79.2 (no result: LGR2 inh, EWS-Fli block, PAX8 inh HTS)
CCc1c(C)[nH]n(-c2nc(-c3ccccc3)cs2)c1=O	none
O=C(C1CCC1)N1CC(=O)N2[C@H](CO)[C@H](c3ccc(C#CCc4ccccc4)cc3)[C@H]2C1	PAX8 inh HTS 83 (no result: TROY NFkB inh, TWEAK Fn14 block)
